Results filed as inconclusive are left out. Where a call stands in place of a potency, no number is given. Activity calls are given as the source filed them. The call rests on the fitted dose curve; in most records, active means well fitted inhibition curve with a large enough effect; inconclusive means small, poorly fitted or top-dose-only effect; inactive means flat fitted curve, though single readings scatter.
Each molecule was assayed against Calcium and integrin-binding protein 1 (Homo sapiens) (UniProt Q99828) (assay: Primary qHTS for Identification of Calcium Integrin Binding Protein 1 (CIB1) Competitor (AID 1508620;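 further: GST tagged CIB1 binding a fluorescein labelled alphaIIb integrin peptide tracer; top concentration of the series differs between compounds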)). Conditions: CIB1-GST / FITC-alphaIIb peptide fluorescence polarization; series mostly up to 114 µM.
In short: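 CIB1-GST (1 uM final) and compound incubated 15 min at room temperature before adding FITC-alphaIIb peptide tracer (100 nM final). Competition for binding read by fluorescence polarization (ex 480, em 540) after another 15 min at room temperature.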

Chain of Calcium and integrin-binding protein 1 (Homo sapiens) (Q99828 whole entry, looked up): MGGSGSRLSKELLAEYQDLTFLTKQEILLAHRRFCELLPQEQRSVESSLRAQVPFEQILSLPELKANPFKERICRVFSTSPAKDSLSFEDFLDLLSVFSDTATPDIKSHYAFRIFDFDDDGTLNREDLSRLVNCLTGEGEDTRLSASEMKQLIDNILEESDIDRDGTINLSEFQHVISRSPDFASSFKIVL

Compound	Potency
CS/C=C/C(=O)O[C@@H]1CCC2=CC(=O)C(=C(C)C)C[C@]2(C)[C@H]1C	inactive
O=C(Cc1c(F)cccc1F)Nc1cc(OCc2ccc(Cl)cc2)ccn1	inactive
CCc1c(Cl)c(O)c(Cl)c(O)c1C(=O)O[C@H]1[C@H](O)[C@H](OC)[C@H](OC/C2=C\C=C\C[C@H](O)/C(C)=C\[C@H](CC)[C@@H](O[C@@H]3OC(C)(C)[C@@H](OC(=O)C(C)C)[C@H](O)[C@@H]3O)/C(C)=C/C(C)=C/C[C@@H]([C@@H](C)O)OC2=O)O[C@@H]1C	inactive
CC1CCCC(O)CC(=O)c2c(O)cc(O)cc2CC(=O)O1 (stereo not given)	inactive
CC(C)C[C@@H]1NC(=O)[C@@H](Cc2ccccc2)NC(=O)C(CCCCCC(=O)C2CO2)NC(=O)[C@@H]2CCCCN2C1=O (stereo not given in full)	inactive
CC(C)=C[C@@H]1[C@H](CO[C@@H]2O[C@H](CO)[C@@H](O)[C@H](O)[C@H]2O)C1(C)C	inactive
C=C(CCC1C(C)(O)CCC2C(C)(C)C(O)CCC12C)C(O)CO (stereo not given)	inactive
Cc1noc(-c2ccc(-c3ccc(CC(=O)O)cc3)cc2)c1NC(=O)O[C@H](C)c1ccccc1Cl	inactive
CC(C)C[C@H](CO)Nc1nc(S[C@@H](C)c2ccccc2)nc2nc(N)sc12	inactive
CNS(=O)(=O)c1ccccc1Nc1nc(Nc2ccc(N3CCN(C)CC3)cc2OC)ncc1Br	inactive
COc1cccc(-c2cn(-c3ccc(CCN4CCC(O)CC4)cc3)c3ncnc(N)c23)c1	inactive
CC(=O)OC1CC(C)(C(=O)O)CC2C3=CC(=O)C4C5(C)CCC(OC6OC(C(=O)O)C(O)C(O)C6OC6OC(C(=O)O)C(O)C(O)C6O)C(C)(C)C5CCC4(C)C3(C)CCC12C (stereo not given)	inactive
C=CS(=O)(=O)NC1CCN(C(=O)CNc2cc(I)c(Cl)cc2OC)CC1	inactive
COC1CC/C=C(\C)C(=O)Nc2cc(O)cc(c2)CC(C)CC(OC)C(O)C(C)/C=C(\C)C1OC(N)=O (stereo not given)	inactive
C/C(=C/CO)CCC1C(C)CCC2C(C)(C)CCCC12C (stereo not given)	inactive
Cc1cc2c(F)c(Oc3ncnn4cc(OCC(C)OC(=O)C(C)N)c(C)c34)ccc2[nH]1 (stereo not given)	inactive
CC1(CO)CC2C(O)C3=C(CC(C)(O)C2C1)C(=O)OC3 (stereo not given)	inactive
CC(C)(F)CC(NC(c1ccc(-c2ccc(S(C)(=O)=O)cc2)cc1)C(F)(F)F)C(=O)NC1(C#N)CC1 (stereo not given)	inactive
O=C1COc2nccc(-c3ccccc3F)c2CN1Cc1cc(C(F)(F)F)cc(C(F)(F)F)c1	inactive
C[C@H](Oc1cc(-c2cnn(C3CCNCC3)c2)cnc1N)c1c(Cl)ccc(F)c1Cl	inactive
CC(=O)OC[C@]12[C@H](OC(C)=O)C(=O)[C@@H]3[C@@H](O)[C@@]14O[C@@]3(C)COC(=O)c1cccnc1[C@@H](C)[C@H](C)C(=O)O[C@@H]([C@H](O)[C@@H]2OC(C)=O)[C@]4(C)O	inactive
CCCCCCCCC(=O)N[C@H](CN1CCCC1)[C@H](O)c1ccc2c(c1)OCCO2	inactive
COc1cc2c(NC3CCN(C(C)C)CC3)nc(N3CCC(F)(F)CC3)nc2cc1OCCCN1CCCC1	inactive
CC(=O)OC1C(OC(=O)c2ccccc2)C2C(C)(C)CCC(OC(C)=O)C2(C)C23CCC(C)(C2)C(=O)CC13 (stereo not given)	inactive
CO[C@H]1O[C@@H]2O[C@@]3(C)CCC4[C@H](C)CCC([C@H]1C)[C@]42OO3 (stereo not given in full)	inactive

From PubChem BioAssay (NCATS)
